From the supplement of paper PMC10503962

What follows are compounds tested on Trichuris muris adult worms (assay: mean motility score (Paragon pixel variance) of adult worms (arbitrary units); higher = more motile worms, i.e. less anthelmintic effect; extreme values may be limits of the assay). Settings: 100 µM; 24 h.
Outline: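 In 96-well plates, one adult Trichuris muris worm from infected NOD SCID mice went into each well with 100 μL RPMI-1640, antibiotics and drug at 100 μM (1% v/v DMSO). After 24 h at 37°C and 5% CO2, the plates were filmed on an automated phenotyping platform. Paragon pixel-variance analysis gave the motility score, which was averaged across replicate wells.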
For `Cc1cc(C(C)(C)C)cc(C)c1C=C1NCCN1` [xylometazoline], the mean motility score was 3760.
Compound `CS(=O)(=O)Nc1ccc([N+](=O)[O-])cc1Oc1ccccc1` [nimesulide] has a mean motility score of 1.33.
In the case of `c1cnc(N2CCN(Cc3ccc4c(c3)OCO4)CC2)nc1` [piribedil], the mean motility score is reported as 1950.
For `COc1ccc(Cl)cc1C(=O)NCCc1ccc(S(=O)(=O)NC(=O)NC2CCCCC2)cc1` [glyburide], the mean motility score was 2300.
In the case of `CN/C(=N/CCSCc1nc[nH]c1C)NC#N` [cimetidine], the mean motility score is reported as 2750.
`COc1cc2c(Oc3ccc4[nH]c(C)cc4c3F)ncnc2cc1OCCCN1CCCC1` [cediranib] was tested, and the mean motility score was 0.
`COc1ccccc1O` [guaiacol] gave a mean motility score of 2150.
Work on `C[C@H](O)C(=O)Nc1c(I)c(C(=O)NC(CO)CO)c(I)c(C(=O)NC(CO)CO)c1I` [iopamidol] yielded a mean motility score of 2190.
With `COC(=O)[C@H]1[C@H]2C[C@@H]3c4[nH]c5cc(OC)ccc5c4CCN3C[C@H]2C[C@@H](OC(=O)c2cc(OC)c(OC)c(OC)c2)[C@@H]1OC` [reserpine] the mean motility score was 2180.
`Cc1c(O)cccc1C(=O)N[C@@H](CSc1ccccc1)[C@H](O)CN1C[C@H]2CCCC[C@H]2C[C@H]1C(=O)NC(C)(C)C` [nelfinavir] was tested, and the mean motility score was 1430.
Compound `CC(=O)OCC(=O)[C@@]1(O)CC[C@H]2[C@@H]3CCC4=CC(=O)CC[C@]4(C)[C@H]3[C@@H](O)C[C@@]21C` [hydrocortisone acetate] has a mean motility score of 3080.
For `Cc1ncc([N+](=O)[O-])n1CC(C)O` (configuration not stated) [secnidazole], the mean motility score was 2540.
Work on `NC[C@H](O)c1ccc(O)c(O)c1` [noradrenaline] yielded a mean motility score of 3120.
In the case of `CC1(C)O[C@@H]2C[C@H]3[C@@H]4C[C@H](F)C5=CC(=O)C=C[C@]5(C)[C@@]4(F)[C@@H](O)C[C@]3(C)[C@]2(C(=O)CO)O1` [fluocinolone acetonide], the mean motility score is reported as 2800.
Compound `COc1ccc2c(c1)c(CC(=O)O)c(C)n2C(=O)c1ccc(Cl)cc1` [indomethacin] has a mean motility score of 2460.
Work on `NS(=O)(=O)Cc1noc2ccccc12` [zonisamide] yielded a mean motility score of 2960.
Work on `CCCN1CCCC[C@H]1C(=O)Nc1c(C)cccc1C` [ropivacaine] yielded a mean motility score of 2600.
Work on `NCCNCCNCCN` [trientine] yielded a mean motility score of 2070.
In the case of `O=C(COc1ccc(Cl)cc1)N1CCN(Cc2ccc3c(c2)OCO3)CC1` [fipexide], the mean motility score is reported as 241.
Work on `NC(=O)c1ncn([C@@H]2O[C@H](CO)[C@@H](O)[C@H]2O)c1O` [mizoribine] yielded a mean motility score of 2990.
For `NNc1nncc2ccccc12` [hydralazine], the mean motility score was 1960.
In the case of `c1ccc2c(CC3=NCCN3)cccc2c1` [naphazoline], the mean motility score is reported as 4300.
`O=C1c2c(O)ccc(O)c2C(=O)c2c(NCCNCCO)ccc(NCCNCCO)c21` [mitoxantrone] was tested, and the mean motility score was 1350.
Work on `N=C(N)NCCC[C@H](N)C(=O)O` [arginine] yielded a mean motility score of 2980.
In the case of `CCCCOc1ccc(OCCCN2CCOCC2)cc1.Cl` [pramoxine hydrochloride], the mean motility score is reported as 1260.
Compound `O=C(O)/C=C/C(=O)O` [fumaric acid] has a mean motility score of 3100.
For `Cc1nc2n(c(=O)c1CCN1CCC(c3noc4cc(F)ccc34)CC1)CCCC2` [risperidone], the mean motility score was 2130.
`CN(Cc1cnc2nc(N)nc(N)c2n1)c1ccc(C(=O)N[C@@H](CCC(=O)O)C(=O)O)cc1` [methotrexate] showed a mean motility score of 3700.
With `O=C(O)COC(=O)Cc1ccccc1Nc1c(Cl)cccc1Cl` [aceclofenac] the mean motility score was 972.
`Nc1nc(N)c2nc(-c3ccccc3)c(N)nc2n1` [triamterene] gave a mean motility score of 2070.
Compound `CCc1c2c(nc3ccc(OC(=O)N4CCC(N5CCCCC5)CC4)cc13)-c1cc3c(c(=O)n1C2)COC(=O)[C@]3(O)CC` [irinotecan] has a mean motility score of 2280.
For `COCCOC(=O)C1=C(C)NC(C)=C(C(=O)OC(C)C)C1c1cccc([N+](=O)[O-])c1` (configuration not stated) [nimodipine], the mean motility score was 112.
`Cc1c(-c2ccccc2)oc2c(C(=O)OCCN3CCCCC3)cccc2c1=O` [flavoxate] showed a mean motility score of 4070.
With `FC(F)(F)C(F)(F)C(F)(F)C(F)(F)C(F)(F)C(F)(F)C(F)(F)C(F)(F)Br` [perflubron] the mean motility score was 1630.
`c1ccc(-c2ccc(C(c3ccccc3)n3ccnc3)cc2)cc1` (configuration not stated) [bifonazole] was tested, and the mean motility score was 20.
With `C=C[C@H]1CN2CC[C@H]1C[C@@H]2[C@@H](O)c1ccnc2ccc(OC)cc12` [quinidine] the mean motility score was 1610.
For `C[C@H](Cc1cc2c(c(C(N)=O)c1)N(CCCO)CC2)NCCOc1ccccc1OCC(F)(F)F` [silodosin], the mean motility score was 3810.
